About 9,100 (2.5%) of roughly 360,000 compounds were called active. Inconclusive results (about 4%) are left out. No stated cut-off is given here; in the data, active means max response below about -50%; inconclusive means no clear call, values can overlap the other calls; inactive means above that. What follows is part of a selection rich in actives, with near analogues and random picks from the rest.
Molecular target: D(3) dopamine receptor (Homo sapiens) (UniProt P35462)
Test: qHTS of D3 Dopamine Receptor Antagonist: qHTS
Details: D3R cells, DiscoveRx beta-arrestin luminescence, antagonist mode; hits give low values
In short: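 Cells plated overnight at 1500 cells/well, then exposed to library compounds with dopamine controls for 90 minutes at 37 degrees C. DiscoveRx reagent added for 30–60 minutes at room temperature; luminescence read, quantitative HTS format.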
On the % scale 0 is the no-effect control and ±100 the full control effect.

Chain of D(3) dopamine receptor (Homo sapiens) (P35462 whole entry, looked up): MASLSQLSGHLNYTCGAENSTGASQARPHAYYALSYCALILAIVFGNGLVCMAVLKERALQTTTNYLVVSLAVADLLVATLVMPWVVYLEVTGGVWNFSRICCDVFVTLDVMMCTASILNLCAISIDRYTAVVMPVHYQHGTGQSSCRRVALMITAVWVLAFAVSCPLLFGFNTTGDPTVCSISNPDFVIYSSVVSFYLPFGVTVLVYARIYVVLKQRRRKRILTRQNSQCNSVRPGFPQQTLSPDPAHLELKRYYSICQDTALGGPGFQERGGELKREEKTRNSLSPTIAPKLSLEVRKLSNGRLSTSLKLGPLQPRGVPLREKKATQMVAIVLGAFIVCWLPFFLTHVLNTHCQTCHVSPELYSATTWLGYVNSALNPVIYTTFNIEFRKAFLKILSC

SMILES | max response, negative = inhibition
O=C(Nc1ccc(C2CC2(Cl)Cl)cc1)c1cccc([N+](=O)[O-])c1 (stereo not drawn) | -14.6% (inactive)
Cn1c(=O)[nH]c(=O)c2c1nc(N1CCN(CCO)CC1)n2CCSc1nc2ccccc2s1 | -66.2% (active)
COc1ccccc1C(c1nnnn1C(C)(C)C)N1CCN(Cc2ccccc2)CC1 (stereo not drawn) | -90.6% (active)
COc1cccc(-c2sc3ccc(OC)cc3c2-c2ccc(OCCN3CCCCC3)cc2)c1 | -12.2% (inactive)
Cc1ccc(C(=O)N[C@H](C(=O)N2CCN(c3ncccn3)CC2)C(C)C)cc1 | 0% (inactive)
O=CNc1cc(-c2ccc(C(=O)N3CCOCC3)cc2)cn2c(-c3ccc(F)cc3)cnc12 | -24.2% (inactive)
Cc1ccccc1C(OCCN(C)C)C1CCCCC1 (stereo not drawn) | -100% (active)
COc1cc(=O)[nH]c(=O)n1C(=O)Cc1ccccc1 | -54.3% (active)
Cc1ccc(S(=O)(=O)N2[C@@H](Cc3ccccc3)CO[C@H]2CC(=O)OCc2ccccc2)cc1 | -24.9% (inactive)
C[C@H](CO)N1C[C@H](C)[C@H](CN(C)C(=O)c2ccncc2)OCc2ccccc2-c2c(n(C)c3ccccc23)C1=O | -9.27% (inactive)
COCCN1C(=O)N[C@@H](CCc2ccccc2)[C@H](C(C)=O)[C@H]1C | 2.91% (inactive)
O=Nc1c(O)cc(O)c2ccccc12 | 9% (inactive)
O=[N+]([O-])c1ccc(N2CCN(c3ccc(F)cc3)CC2)cn1 | 1.91% (inactive)
Nc1ncnc2c1ncn2[C@@H]1O[C@H](C(=O)N2CCCN(Cc3ccccc3F)CC2)[C@@H](O)[C@H]1O | 15% (inactive)
CC(=O)C[C@@H]1OC[C@H](CO)N1S(=O)(=O)c1ccc(C)cc1 | 6.66% (inactive)
CC(=O)Nc1ccc(CN2CCN(Cc3ccc(F)c(F)c3)C(CCO)C2)cc1 (stereo not drawn) | 7.18% (inactive)
Cc1ccc(-c2nc3c(Cl)cc(C(F)(F)F)cn3c2Cc2cccc(Cl)c2)cc1 | 50.6% (inactive)
CCCC(=O)N1CCC1(C)C(=O)NCc1ccc(SC)cc1 (stereo not drawn) | -2.93% (inactive)
Nc1cc(=O)c2[nH]cnc2[nH]1 | 15.5% (inactive)
O=C1NC[C@H](Cc2ccc(O)cc2)N(C[C@@H]2CCCN2C[C@H](Cc2ccccc2)N2C[C@H](Cc3ccccc3)N(CC3CCCCC3)C(=O)C2=O)C1=O | 8.41% (inactive)
CCSC1=C(C#N)C(=O)n2c1cc1c2CCCC1 | -65.6% (active)
COc1cccc(-c2nc3nc(C)cc(C)n3c2NC2CCCCC2)c1 | -19.4% (inactive)

SMILES | max response, negative = inhibition
O=C(CSC(=S)N1CCOCC1)c1ccccc1 | -4.48% (inactive)
COc1ccc(S(=O)(=O)NC(C)C)cc1C(=O)NC1CCCCC1 | 11.4% (inactive)
C#CCOCCOCCOCCNc1nc(N2CCN(C(=O)Cn3cc(CCO)nn3)CC2)nc(N2CCN(C(=O)[C@H](CCCCN)n3cc(CCCC)nn3)CC2)n1 | 15.4% (inactive)
COc1cccc(CN2CCN(Cc3ccc4cccc(F)c4n3)CC2CCO)c1 (stereo not drawn) | -65.2% (active)
COc1ccc(OC)c(NC(=O)C2(C)CCN2C(=O)Cc2ccccc2)c1 (stereo not drawn) | 19.2% (inactive)
CCOC(=O)C1=CC[C@@H](c2ccccc2)N(S(=O)(=O)c2ccc(C)cc2)[C@H]1c1cccc(OC)c1 | 11.2% (inactive)
COc1ccc(-c2nc(CS(=O)(=O)CC(=O)NCc3cccc(Br)c3)c(C)o2)cc1 | 8.07% (inactive)
CN(CC(=O)NC1CCCCC1)S(=O)(=O)c1ccc(Br)s1 | -7.06% (inactive)
COC(=O)C[C@H]1C=C[C@@H](NS(=O)(=O)c2ccc(C)cc2)[C@@H](CO)O1 | 14.9% (inactive)
Cc1ccc(/C=N/NC(=O)C2=NNC(c3ccccc3)(c3ccccc3)C2)c(O)c1 | 15.1% (inactive)
COc1ccc(C(CC(=O)N2CCN(c3ccccc3)CC2)c2c(O)cc(OC)cc2OC)cc1 (stereo not drawn) | 8.17% (inactive)
S=C(NCCCc1ccccc1)Nc1ccc(Br)cc1 | 11.9% (inactive)
Cc1sc2nc(-c3ccccc3F)oc(=O)c2c1C | 0% (inactive)
Cc1ccc(C(=O)OCC(=O)NC2CCCCCCC2)cc1C | 5.37% (inactive)
Cc1nn(C)cc1CNC(=O)Nc1ccc(Cl)cc1 | 6.1% (inactive)
CC(=O)Nc1cccc(Nc2ccc(C#N)cc2)c1 | 1.07% (inactive)
COc1ccc(/C=C2\SC(=S)N(CCC(=O)N3CCOCC3)C2=O)cc1OC | -14.3% (inactive)
Cc1cccc(CN2CCN(C3CN(Cc4cn(Cc5cc(C)cc(C)c5)nn4)S(=O)(=O)C3)CC2)c1 (stereo not drawn) | 0.506% (inactive)
COC(=O)CCCCC1=CCC2C(=O)C=C(O)C2C1 (stereo not drawn) | 0% (inactive)
CCCNC(=O)C1(C)CCN1C(=O)Cc1ccc(-c2ccccc2)cc1 (stereo not drawn) | -20.6% (inactive)
CN(Cc1ccccc1)C(=O)CCC1CCN(C(=O)c2ccco2)CC1 | 13.8% (inactive)
CCC(=O)c1ccc(N2CCN(C(=O)c3cc([N+](=O)[O-])ccc3F)CC2)c(F)c1 | 15% (inactive)

SMILES | max response, negative = inhibition
CSCCC(C(=O)NC(C)(C)C)n1c(-c2ccccc2)nc2ccccc21 (stereo not drawn) | -15.5% (inactive)
COCCN1CCN(C(=O)c2cc(COc3ccc(F)cc3Cl)on2)CC1 | -9.58% (inactive)
CCc1ccccc1NC(=S)N(CCN1CCCCCC1)Cc1ccco1 | -28.8% (inactive)
CCCCCCNS(=O)(=O)c1ccccc1Br | 0% (inactive)
O=C(NCCNc1ccc([N+](=O)[O-])cc1Cl)c1ccccc1F | -0.899% (inactive)
Nc1ncnc2c1ncn2[C@@H]1O[C@H](C(=O)NS(=O)(=O)c2c(Cl)nc3sccn23)[C@@H](O)[C@H]1O | 24.3% (inactive)
O=C(NCc1cccnc1)c1cc(C2CCCN(C(=O)CCCc3ccccc3)C2)on1 (stereo not drawn) | 33.8% (inactive)
COCCNc1nc(N)c([N+](=O)[O-])c(N2CCCCCC2)n1 | 16.7% (inactive)
COc1ccc(N)cc1NC(=O)CN1CCOCC1 | 60.4% (inactive)
CCCCCCCCN1C(=O)[C@H](CC(=O)NCc2cccc3ccccc23)C[C@@]2(C(=O)OC)CCCCC=C12 | 10.6% (inactive)
Cc1ccc(F)c(S(=O)(=O)NC(=O)C2(C)CCN2C(=O)c2ccco2)c1 (stereo not drawn) | 0% (inactive)
O=S(=O)(c1ccc(OCC(O)CN2CCN(c3ccccc3Cl)CC2)cc1)N1CCOCC1 (stereo not drawn) | -73% (active)
CC(C)CCNC(=O)c1[nH]c(C(F)(F)F)nc1-c1ccccc1 | 0% (inactive)
CN(C)c1cccc(NC(=O)c2ccc(-c3ccc(F)c(F)c3)c3ccoc23)c1 | -0.987% (inactive)
COc1ccc(C(CNC(=O)COc2ccccc2OC)N2CCCCC2)cc1 (stereo not drawn) | -53.8% (active)
O=C(CN1CCN(Cc2ccccc2)CC1)Nc1ccc(F)c(F)c1 | -16.4% (inactive)
O=C1C=C(c2ccc(Cl)cc2)C(=O)N1Nc1ccccc1 | -22.9% (inactive)
O=C(NCc1cccs1)c1ccc(Br)o1 | 11.4% (inactive)
CCOC(=O)c1ccn(S(=O)(=O)c2ccc(C)cc2)c1-c1ccccc1 | -20.6% (inactive)
O=C(c1ccccc1Oc1ccccc1)N1CCN(c2ccc(F)cc2)CC1 | 11.3% (inactive)
CCCCCc1c(-c2cccc(Br)c2)ncn1CCc1ccccc1OC | 19.8% (inactive)
C[C@H]1CN([C@@H](C)CO)C(=O)c2cc(-c3cccc(F)c3)cnc2O[C@@H]1CN(C)S(C)(=O)=O | 17.3% (inactive)

SMILES | max response, negative = inhibition
CCc1cc(C(=O)c2ccc(OC)cc2)c(NC(=O)CN2CCN(C)CC2)s1 | -7.92% (inactive)
CCCS(=O)(=O)NC(=O)C1(C)CCN(C(=O)c2sccc2C)C1 (stereo not drawn) | 18.5% (inactive)
Cc1sc2ccccc2c1CNC[C@H]1O[C@@H](n2ccc(=O)[nH]c2=O)[C@H](O)[C@@H]1O | 23.7% (inactive)
Cc1noc(C)c1C(=O)N1CCC1(C)C(=O)NS(=O)(=O)c1ccc(C#N)cc1 (stereo not drawn) | 13.1% (inactive)
COc1ccc(C(=O)NNC(=O)c2cnccn2)cc1[N+](=O)[O-] | -63.8% (active)
CCOC(=O)C(C)n1cnc2c(nnn2-c2cccc(OC)c2)c1=O (stereo not drawn) | -57.8% (active)
Cc1cc(C)c2nc(N(CCN(C)C)C(=O)/C=C/c3cccs3)sc2c1 | -2.22% (inactive)
COc1ccc(C2C(C#N)=C(N)Oc3n[nH]c(C)c32)cc1CN1CCN(c2ccc(F)cc2)CC1 (stereo not drawn) | -95% (active)
Cc1cc(C)nc(S/C=C/C(=O)c2ccccc2)n1 | -62.5% (active)
O=C(Nc1ccc(Cl)cc1)c1csc([C@@H]2O[C@H](CO)[C@H](O)[C@H](O)[C@H]2O)n1 | -15.5% (inactive)
O=C(NCc1ccc(F)cc1F)[C@@H]1CCCN1C(=O)[C@@H]1CCCN1C(=O)c1cccc(Cl)c1 | -16.8% (inactive)
O=C(NCc1nnnn1-c1ccc(Cl)cc1)c1ccc2c(c1)OCO2 | -11.2% (inactive)
Nc1ncnc2c1ncn2[C@@H]1O[C@H](C(=O)NCC(F)(F)F)[C@@H](O)[C@H]1O | 14.5% (inactive)
CC[C@]1(C(=O)OC)[C@H]2C(=O)N(Cc3ccccc3)C(=O)[C@H]2[C@H]2CN=C(SCc3ccc(Cl)cc3)N21 | -3.9% (inactive)
Cc1cccc(C)c1OCCN1CCOCC1 | 21.2% (inactive)
CCCc1nc2ccccc2n1C(C)C(=O)NC(C)(C)C (stereo not drawn) | -12.7% (inactive)
CCc1nc2ccc(C(=O)Nc3cc(-c4ccccc4)ccc3OC)cn2c1N(CC)CC(=O)N(C)C | -16.4% (inactive)
CCCNC(=O)C1(C)CCN(C(=O)c2ccccc2OC(F)(F)F)C1 (stereo not drawn) | 7.72% (inactive)
OC(COCC1COc2ccccc2O1)CN1CCN(c2ccc(F)cc2)CC1 (stereo not drawn) | -58.5% (active)
c1ccc(-n2nnnc2NC2CCCCCC2)cc1 | -9.29% (inactive)
CCCCNC(=O)OC1CC2CC1[C@H]1CCCCN1C2=O (stereo partly drawn) | 2.26% (inactive)
COc1ccc(C(CNC(=O)c2cccc(NS(=O)(=O)c3ccc(C)c(F)c3)c2)N2CCCC2)cc1 (stereo not drawn) | -55.7% (active)
